Consider 26 compounds from PubChem BioAssay (Tox21).

Assay [1] can be described thus: qHTS assay to identify small molecule agonists of the sonic hedgehog signaling (Shh) pathway (AID 1259368).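 Also: NIH/3T3-derived 3T3Gli1-Luc cells carrying a stable Gli1-driven firefly luciferase reporter; series mostly up to about 92 µM; nearly all actives have a fitted effect of over 15% in size.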 In short, it runs like this:
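Following a 24 hr incubation with DMSO-dissolved compounds at 37 C, 5% CO2, Gli1-Luc NIH/3T3-derived cells received luciferase reagent for 30 min at room temperature prior to luminescence measurement.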
On the technique in general: In qHTS, concentration-response curves come from the screen itself.

Assay [2] has as its target Estrogen receptor beta (Homo sapiens) (UniProt Q92731). Nature of the assay: qHTS assay to identify small molecule agonists of the estrogen receptor beta (ER-beta) signaling pathway (AID 1259377; active = well fitted activation curve with a large enough effect in the signal ratio in the repeat runs, not every such curve was filed as active; the % refers to the signal ratio; also: potency is read from the fitted curve at half-maximal effect). The essentials: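 Beta-lactamase reporter readout: fluorescence of LiveBLAzer B/G FRET substrate after 2 h at room temperature, following 16 h compound treatment of ER-beta-UAS-bla HEK293T cells at 37C in 2% charcoal-stripped FBS medium.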

Assay [3] shares this target. Nature of the assay: qHTS assay to identify small molecule antagonists of the estrogen receptor beta (ER-beta) signaling pathway (AID 1259378; active = well fitted inhibition curve with a large enough effect in the signal ratio in the repeat runs, not every such curve was filed as active; the % refers to the signal ratio). In short, it runs like this: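 Antagonist mode: compounds added to beta-lactamase reporter HEK293T ER-beta-UAS cells stimulated with E2 (1nM final), 16 hr at 37C. LiveBLAzer B/G FRET substrate, 2 hours room temperature, fluorescence read-out.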

Assay [4] in a line: qHTS assay to identify small molecule agonists of the androgen receptor (AR) signaling pathway in the presence of an antagonist - cell viability counter screen (AID 1259379; active = well fitted curve in the direction sought with a large enough effect in the repeat runs; an effect the other way counts as inactive or inconclusive; also: nearly all actives have a fitted effect of over 25% in size; also: potency is read from the fitted curve at half-maximal effect;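 as to activity change, negative = cytotoxicity: MDA-kb2 human breast cancer cells carrying an MMTV luciferase reporter; series mostly up to about 92 µM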). In short, it runs like this:
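Each compound was tested at 15 concentrations on MDA-kb2 cells in the presence of 3.0uM nilutamide. Viability was measured by CellTiter-Fluor fluorescence after a 16 hr incubation at 37C in a CO2-free atmosphere.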

Assay [5] in a line: qHTS assay to identify small molecule agonists of the estrogen receptor beta (ER-beta) signaling pathway - cell viability counter screen (AID 1259380; active = well fitted curve in the direction sought with a large enough effect in the repeat runs; an effect the other way counts as inactive or inconclusive; also: nearly all actives have a fitted effect of over 30% in size; also: potency is read from the fitted curve at half-maximal effect). In short, it runs like this: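 Compounds dissolved in DMSO were pin-transferred onto ER-beta-UAS-bla HEK293T cells that had settled 6 hr, and exposure ran 16 hr at 37C. Following the reporter read, CellTiter-Glo luminescence after 30 min at room temperature indicated cytotoxicity.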

The target in assay [6] is Androgen receptor (Homo sapiens) (UniProt P10275). Nature of the assay: qHTS assay to identify small molecule agonists of the androgen receptor (AR) signaling pathway in the presence of an antagonist (AID 1259381). Also: nearly all actives have a fitted effect of over 15% in size. Also: potency is read from the fitted curve at half-maximal effect. The essentials:
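Plated MDA-kb2 cells (3,000/well) were pre-incubated 5hr, given nilutamide (3.0uM final) or buffer, then dosed with compounds in DMSO at 15 concentrations. Luciferase activity was quantified by luminescence after 16hr at 37C.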

A short description of assay [7]: qHTS assay to identify small molecule antagonists of the estrogen receptor beta (ER-beta) signaling pathway - cell viability counter screen (AID 1259382; active = well fitted curve in the direction sought with a large enough effect in the repeat runs; an effect the other way counts as inactive or inconclusive;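 also: HEK293T cells carrying ER-beta-UAS-bla reporter stimulated with estradiol; series mostly up to about 92 µM; nearly all actives have a fitted effect of over 55% in size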). In short, it runs like this: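 CellTiter-Glo ATP luminescence measured after the LiveBLAzer read in the same wells; ER-beta-UAS-bla HEK293T cells, 16 hr compound treatment with 1nM 17-beta-estradiol agonist at 37C, 5% CO2.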

The target of assay [8] is Estrogen receptor (Homo sapiens) (UniProt P03372). In words: qHTS assay to identify small molecule agonists of the estrogen receptor alpha (ER-alpha) signaling pathway in the presence of an antagonist (AID 1259383). Also: nearly all actives have a fitted effect of over 15% in size. Also: potency is read from the fitted curve at half-maximal effect. As to activation: top concentration of the series differs between compounds. In short, it runs like this:
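Luminescent ERE-luciferase reporter, VM7Luc4E2 cells (endogenous ER-alpha); 10.0nM ICI-182,780 final; 15-point compound titration; 22hr at 37C; ONE-Glo, 30min RT.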

Assay [9] can be described thus: qHTS assay to identify small molecule agonists or antagonists of the thyroid stimulating hormone receptor (TSHR) signaling pathway - wild type cell line counter screen (AID 1259384). In short, it runs like this: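 Counter screen in untransfected Hek293: compounds (15-point titration, triplicate) plus phosphodiesterase inhibitor Ro20-1724 added after 18 h plating; 30 min RT. Intracellular cAMP via competitive d2/cryptate immunoassay, 1 h incubation.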

A number with no mark means an inactive call. Records with an inconclusive call do not appear. Active and inactive are the calls of the source. Unless noted, calls follow the shape of the full dose curve.
% is scaled to controls: 0 for no effect and ±100 for the full control effect.

Sequence of Estrogen receptor (Homo sapiens) (P03372 whole entry, looked up): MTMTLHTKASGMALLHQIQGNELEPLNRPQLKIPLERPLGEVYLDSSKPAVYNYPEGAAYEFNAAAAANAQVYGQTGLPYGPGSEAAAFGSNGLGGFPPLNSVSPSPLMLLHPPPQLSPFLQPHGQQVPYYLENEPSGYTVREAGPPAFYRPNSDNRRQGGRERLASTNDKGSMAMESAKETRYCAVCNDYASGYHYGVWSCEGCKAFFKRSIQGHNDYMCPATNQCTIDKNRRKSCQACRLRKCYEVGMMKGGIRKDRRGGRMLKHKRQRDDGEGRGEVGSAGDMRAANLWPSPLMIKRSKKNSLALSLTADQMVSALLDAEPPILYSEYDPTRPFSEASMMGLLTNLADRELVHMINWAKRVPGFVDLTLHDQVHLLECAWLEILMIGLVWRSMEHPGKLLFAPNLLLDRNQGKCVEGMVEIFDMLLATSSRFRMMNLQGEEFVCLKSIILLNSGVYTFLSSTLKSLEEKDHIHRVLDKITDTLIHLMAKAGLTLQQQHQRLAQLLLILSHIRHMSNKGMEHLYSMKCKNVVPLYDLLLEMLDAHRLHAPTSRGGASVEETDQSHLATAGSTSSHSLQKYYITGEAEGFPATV
Sequence of Androgen receptor (Homo sapiens) (P10275 whole entry, looked up): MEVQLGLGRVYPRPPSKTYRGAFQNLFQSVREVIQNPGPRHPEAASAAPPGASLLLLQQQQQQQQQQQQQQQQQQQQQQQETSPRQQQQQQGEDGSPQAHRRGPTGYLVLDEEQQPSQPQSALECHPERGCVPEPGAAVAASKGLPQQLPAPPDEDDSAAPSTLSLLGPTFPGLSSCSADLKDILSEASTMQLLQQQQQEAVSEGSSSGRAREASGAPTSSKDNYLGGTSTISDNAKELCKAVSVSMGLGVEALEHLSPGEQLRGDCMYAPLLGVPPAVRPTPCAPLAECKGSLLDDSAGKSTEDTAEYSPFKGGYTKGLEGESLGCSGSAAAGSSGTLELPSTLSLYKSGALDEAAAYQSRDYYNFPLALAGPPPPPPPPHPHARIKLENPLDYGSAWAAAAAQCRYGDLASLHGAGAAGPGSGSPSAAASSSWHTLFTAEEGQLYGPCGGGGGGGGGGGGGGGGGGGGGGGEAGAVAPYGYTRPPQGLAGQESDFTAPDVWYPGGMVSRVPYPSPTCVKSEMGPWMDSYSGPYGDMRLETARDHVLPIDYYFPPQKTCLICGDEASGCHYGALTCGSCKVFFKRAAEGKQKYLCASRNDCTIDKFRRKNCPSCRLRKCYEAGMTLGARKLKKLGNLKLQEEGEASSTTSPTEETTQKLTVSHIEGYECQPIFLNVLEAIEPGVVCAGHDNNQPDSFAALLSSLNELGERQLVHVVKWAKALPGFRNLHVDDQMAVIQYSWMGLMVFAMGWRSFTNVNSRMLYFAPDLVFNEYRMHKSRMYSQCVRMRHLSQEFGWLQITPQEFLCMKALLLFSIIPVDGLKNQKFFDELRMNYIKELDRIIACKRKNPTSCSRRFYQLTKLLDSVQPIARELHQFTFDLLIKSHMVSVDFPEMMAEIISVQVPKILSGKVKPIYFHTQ
Sequence of Estrogen receptor beta (Homo sapiens) (Q92731 whole entry, looked up): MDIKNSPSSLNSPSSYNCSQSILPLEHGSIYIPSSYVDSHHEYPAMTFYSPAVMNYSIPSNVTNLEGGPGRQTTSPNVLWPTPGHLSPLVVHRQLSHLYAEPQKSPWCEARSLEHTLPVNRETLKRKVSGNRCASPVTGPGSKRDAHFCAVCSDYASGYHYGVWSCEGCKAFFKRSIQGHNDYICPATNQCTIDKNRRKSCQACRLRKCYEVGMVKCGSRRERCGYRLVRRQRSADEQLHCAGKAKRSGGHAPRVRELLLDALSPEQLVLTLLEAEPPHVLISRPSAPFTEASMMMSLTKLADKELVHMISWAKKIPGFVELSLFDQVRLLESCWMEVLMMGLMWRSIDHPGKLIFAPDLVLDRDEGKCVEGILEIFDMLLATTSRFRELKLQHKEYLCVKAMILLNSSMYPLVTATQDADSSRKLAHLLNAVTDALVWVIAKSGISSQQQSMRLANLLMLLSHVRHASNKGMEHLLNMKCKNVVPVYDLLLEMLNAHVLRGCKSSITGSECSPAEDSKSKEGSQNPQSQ

For `CCC(C(=O)OCCN(CC)CC)c1ccccc1` (stereo not given), the Potency result in [1], in assay [2], in assay [3], in assay [4], in [5] and in [6] was “inactive” in each case. In addition, the Potency entry in assay [7] and in assay [8] was “inactive” in each case. Moreover, the compound was called inactive in assay [9].
Take `NC(=O)Nc1ccc(Cl)cc1`: the Potency entry in assay [1], in assay [2], in assay [3], in [4], in [5] and in assay [7] was “inactive” each time. Moreover, in [8], the Potency result was “inactive”. For the same compound, the compound was classed as inactive in assay [9].
For `Cc1occc1C(=O)Nc1ccc(C(=O)N2CCC(F)(F)/C(=C\C(=O)N3CCC(N4CCCCC4)CC3)c3ccccc32)cc1`, the Potency result in assay [1], in assay [2], in assay [3], in assay [4], in assay [6] and in assay [7] was “inactive” throughout. For the same compound, in assay [8], the Potency entry was “inactive”. The result in assay [9] was inactive.
On to `CC(C)(O)c1ccccc1CC[C@@H](SCC1(CC(=O)O)CC1)c1cccc(/C=C/c2ccc3ccc(Cl)cc3n2)c1`, for which the Potency entry in [1], in [2], in assay [3], in [4], in assay [6] and in assay [7] was “inactive” throughout. Besides, the Potency result in assay [8] is “inactive”.
`O=C(CS)OCCOC(=O)CS`: the Potency result in [1], in assay [2], in assay [4] and in [7] was “inactive” throughout. Further, in assay [5], the Potency was 30.6 µM (active). In addition, the compound was called inactive in assay [9].
As to `CC(C)(CCl)c1ccccc1`, the Potency result in [1], in [2], in assay [3], in assay [4], in assay [5] and in [7] was “inactive” throughout. In addition, in assay [8], the Potency result was “inactive”. Moreover, the compound was classed as inactive in [9].
Consider `C(=C\c1ccccc1)/CN1CCN(C(c2ccccc2)c2ccccc2)CC1`, for which the Potency result in [1], in [2] and in assay [4] was “inactive” each time. Further, the compound was called inactive in assay [9].
For the compound `Cc1nc2ccccn2c(=O)c1CCN1CCC(C(=O)c2ccc(F)cc2)CC1`, the Potency entry in assay [1], in assay [2], in assay [3], in assay [4], in assay [7] and in assay [8] was “inactive” in each case.
Turning to `CC1CN(c2cc3c(cc2F)c(=O)c(C(=O)O)cn3-c2ccc(F)cc2F)CCN1` (stereo not given), the activity change in assay [1] was 0.373% [at 8.39 µM, active compounds read high]. In addition, the activation is -1.89% [at 8.39 µM] in assay [2] and 0.293% [at 8.39 µM] in [8]. The activity, negative = inhibition in [3] was 1.81% [at 8.39 µM]. The activity change, negative = cytotoxicity in assay [4] is 0.826% [at 8.39 µM]; in [7], 1.64% [at 8.39 µM].
Consider `CCCCC/C(=C\c1ccccc1)CO`, for which the Potency result in [1], in assay [2], in assay [4] and in assay [7] was “inactive” throughout. Moreover, the compound was classed as inactive in [9].
For the compound `C=CC(C)(O)CCCC(C)CCCC(C)CCCC(C)C` (stereo not given), the Potency entry in assay [1], in assay [2], in [4], in assay [5], in assay [7] and in assay [8] was “inactive” each time. Also, the compound was classed as inactive in assay [9].
With `Cc1ccc(S(=O)(=O)NC2CCCCC2)cc1`, the Potency result in assay [1], in [2], in assay [3], in assay [4], in assay [7] and in assay [8] was “inactive” in each case. Moreover, the call in assay [9] was inactive.
In the case of `CC(=O)Oc1ccc2c(c1)CC[C@@H]1[C@@H]2CC[C@]2(C)[C@@H](O)CC[C@@H]12`, the Potency entry in [1], in assay [4], in assay [5] and in assay [7] was “inactive” in each case. Besides, the Potency in assay [2] was 0.0008 µM (active). In addition, the result in assay [9] was inactive.
Consider `CCOC(=O)/C=C/C(=O)O`, for which the Potency entry in assay [1], in [2], in [3], in [4], in [5] and in [6] was “inactive” throughout. Besides, the Potency result in [7] and in assay [8] was “inactive” throughout. In addition, the compound was called inactive in assay [9].
With `Cc1cc(OI)c(C(C)C)cc1-c1cc(C(C)C)c(OI)cc1C`, the Potency entry in [1], in assay [2], in [4], in [5] and in assay [7] was “inactive” throughout.
On to `CCCCCCOC(=O)C(C)C`, for which the Potency result in [1], in [2], in assay [4] and in [7] was “inactive” throughout.
As to `CC(C)OCC1CO1` (stereo not given), the Potency entry in assay [1], in assay [2], in assay [3], in [4], in assay [5] and in assay [7] was “inactive” in each case. Moreover, the Potency result in [8] was “inactive”.
`O=C(/C=C/c1ccccc1)OCCCc1ccccc1`: the Potency result in [1], in assay [2], in assay [3], in [4], in assay [5] and in [7] was “inactive” in each case. Also, the Potency result in assay [8] was “inactive”.
Turning to `CC(=O)[C@H]1CC[C@H]2[C@@H]3C[C@H](C)C4=CC(=O)CC[C@]4(C)[C@H]3[C@@H](O)C[C@]12C`, the Potency entry in assay [1], in [2], in [3], in assay [4], in assay [5] and in [7] was “inactive” in each case. Also, the Potency in assay [6] was 0.0841 µM (active). In addition, the compound was called inactive in assay [9].
For the compound `O=C(CCCN1CCN(c2ccc(F)cc2)CC1)NC1c2ccccc2CSc2ccccc21` (stereo not given), the Potency result in [1], in assay [2], in [4] and in [8] was “inactive” throughout. In [9], the compound was called inactive.
As to `CCOc1cc(N)c(Cl)cc1C(=O)NCC1CN(Cc2ccc(F)cc2)CCO1` (stereo not given), the Potency entry in assay [1], in [2], in assay [4], in [7] and in [8] was “inactive” in each case. In addition, in assay [5], the Potency is 2.37 µM (active). In [9], the outcome was inactive.
Consider `C[Si](NC1CCCCC1)(NC1CCCCC1)NC1CCCCC1`, for which the Potency entry in assay [1], in assay [2], in [4] and in assay [8] was “inactive” in each case. The Potency in assay [5] was 27.3 µM (active).
As for `Nc1nccs1`, the Potency entry in [1], in [3], in [4], in assay [5] and in assay [7] was “inactive” in each case.
Take `CC(=O)Oc1ccc(C(=C2CCCCC2)c2ccc(OC(C)=O)cc2)cc1`: the Potency entry in [1], in assay [2], in assay [4] and in [7] was “inactive” in each case. Also, the Potency in assay [8] is 2.37 µM (active). Also, the call in [9] was inactive.
On to `c1cc[c]([Bi]([c]2ccccc2)[c]2ccccc2)cc1`, for which the Potency result in [1], in assay [2], in assay [4], in assay [5], in [7] and in [8] was “inactive” in each case. Besides, the compound was classed as inactive in assay [9].
For `CCOC(=O)N1CCC(n2c(=O)[nH]c3cc(Cl)ccc32)CC1`, the Potency entry in assay [1], in assay [2], in assay [5], in assay [6], in assay [7] and in assay [8] was “inactive” each time. Moreover, the Potency in assay [4] was 29.8 µM (active). For the same compound, in assay [9], the outcome was inactive.
